# Test results as given in PubChem BioAssay.
# Active and inactive are the calls of the source.
# Experiments:
# [1] = system: Plasmodium falciparum Sir2 (PF13_0152, Sir2A); experiment: Plasmodium falciparum Sir2A binding compounds – biochemical, small-molecule microarray, 635 nm fluorescence, primary screen (AID 1098); details: fluorescence 635 nm, higher = more signal;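 also: score merges spot fluorescence intensity with its signal-to-noise ratio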
# [2] = probe aDKK1 binding to arrayed compounds – biochemical, biotinylated probe, 635/667 nm fluorescence, primary screen (AID 1099); details: small-molecule microarray, higher = more signal;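 also: score merges 667nm spot fluorescence with signal to noise across triplicate slides; reference of the scale not given here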
# [3] = probe aCHRDL2 binding to arrayed compounds – biochemical, biotinylated probe, 635/667 nm fluorescence, primary screen (AID 1100); details: small-molecule microarray, higher = more signal
# [4] = change in splice reporter luminescence, either direction, cell-based, HEK293, spliceosome inhibition project, primary screen (AID 1101); details: HEK293 splicing luciferase reporter, 24 h, higher = more signal, called active from +8 up or from −8 down;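 also: HEK293 cells carrying a splicing-competent luciferase reporter gene; test concentration not given here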
# [5] = molecular target: Fibroblast growth factor 10 (Homo sapiens) (UniProt O15520); experiment: compounds binding fibroblast growth factor 10 – biochemical, small-molecule microarray, 635 nm fluorescence, primary screen (AID 1102); details: FGF10 binding, fluorescence 635 nm, higher = more signal
# Fibroblast growth factor 10 (Homo sapiens), sequence (O15520 whole entry, looked up): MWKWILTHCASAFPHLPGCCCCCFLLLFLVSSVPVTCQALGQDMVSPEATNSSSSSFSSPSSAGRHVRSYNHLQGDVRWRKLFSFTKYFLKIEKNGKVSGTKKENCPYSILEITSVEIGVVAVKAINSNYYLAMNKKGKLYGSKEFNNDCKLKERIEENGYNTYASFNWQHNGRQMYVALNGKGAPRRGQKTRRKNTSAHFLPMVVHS
# [6] = system: glycogen synthase kinase-3 (GSK3A per assay name; protocol says GSK3B); experiment: compounds binding glycogen synthase kinase-3 – biochemical, small-molecule microarray, 635 nm fluorescence, GSK3A, primary screen (AID 1103); details: fluorescence 635 nm, higher = more signal; also: the record names both GSK3A and GSK3B
# [7] = molecular target: Epidermal growth factor receptor (Homo sapiens) (UniProt P00533); experiment: compounds binding epidermal growth factor receptor – biochemical, small-molecule microarray, 635 nm fluorescence, primary screen (AID 1104); details: EGFR binding, higher = more signal;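 also: score merges 667 nm emission intensity with spot signal to noise over triplicate slides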
# Epidermal growth factor receptor (Homo sapiens), sequence (P00533 whole entry, looked up): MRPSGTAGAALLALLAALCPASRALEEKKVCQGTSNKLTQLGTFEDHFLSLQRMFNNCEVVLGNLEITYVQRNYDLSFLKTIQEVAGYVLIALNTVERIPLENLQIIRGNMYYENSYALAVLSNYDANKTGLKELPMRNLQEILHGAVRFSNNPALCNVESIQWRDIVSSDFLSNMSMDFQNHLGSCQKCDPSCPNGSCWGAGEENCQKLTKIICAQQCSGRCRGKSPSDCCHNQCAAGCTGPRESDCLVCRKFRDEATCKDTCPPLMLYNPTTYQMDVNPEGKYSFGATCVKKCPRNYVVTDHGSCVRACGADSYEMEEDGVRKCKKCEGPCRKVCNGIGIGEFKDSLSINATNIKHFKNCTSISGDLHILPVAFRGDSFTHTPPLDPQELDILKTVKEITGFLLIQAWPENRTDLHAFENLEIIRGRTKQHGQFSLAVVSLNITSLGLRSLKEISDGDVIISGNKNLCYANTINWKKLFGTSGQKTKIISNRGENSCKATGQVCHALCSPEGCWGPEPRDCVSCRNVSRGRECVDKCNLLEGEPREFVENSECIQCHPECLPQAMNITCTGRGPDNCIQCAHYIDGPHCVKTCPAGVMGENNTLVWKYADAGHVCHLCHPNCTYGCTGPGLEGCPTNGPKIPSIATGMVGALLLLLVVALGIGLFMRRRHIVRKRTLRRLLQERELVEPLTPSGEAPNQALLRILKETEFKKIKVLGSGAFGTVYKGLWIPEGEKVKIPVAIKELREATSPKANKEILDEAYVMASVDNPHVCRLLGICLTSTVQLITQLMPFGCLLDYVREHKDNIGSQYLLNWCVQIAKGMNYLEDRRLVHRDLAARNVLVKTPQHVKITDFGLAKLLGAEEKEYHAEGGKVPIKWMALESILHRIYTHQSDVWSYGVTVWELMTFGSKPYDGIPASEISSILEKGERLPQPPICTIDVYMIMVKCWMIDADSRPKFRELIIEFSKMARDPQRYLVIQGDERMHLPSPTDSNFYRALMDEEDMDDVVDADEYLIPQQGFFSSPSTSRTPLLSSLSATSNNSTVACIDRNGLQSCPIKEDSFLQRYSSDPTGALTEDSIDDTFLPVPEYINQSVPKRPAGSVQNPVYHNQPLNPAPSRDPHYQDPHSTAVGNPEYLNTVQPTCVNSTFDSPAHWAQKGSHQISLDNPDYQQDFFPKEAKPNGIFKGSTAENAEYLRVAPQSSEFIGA
# [8] = molecular target: Follistatin-related protein 3 (Homo sapiens) (UniProt O95633); experiment: compounds binding follistatin-related protein 3 – biochemical, small-molecule microarray, 635 nm fluorescence, primary screen (AID 1105); details: FSTL3 binding, higher = more signal;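 also: score merges emission near 667 nm and signal to noise per printed spot across three slides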
# Follistatin-related protein 3 (Homo sapiens), sequence (O95633 whole entry, looked up): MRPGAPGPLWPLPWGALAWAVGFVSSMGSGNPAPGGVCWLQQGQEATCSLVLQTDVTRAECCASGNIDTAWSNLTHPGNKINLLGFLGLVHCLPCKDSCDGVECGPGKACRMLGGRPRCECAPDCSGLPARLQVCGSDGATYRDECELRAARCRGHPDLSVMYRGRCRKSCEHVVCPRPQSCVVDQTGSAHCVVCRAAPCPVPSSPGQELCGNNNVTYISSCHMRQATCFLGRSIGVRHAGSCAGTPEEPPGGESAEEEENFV
# [9] = molecular target: Dickkopf-related protein 1 (Homo sapiens) (UniProt O94907); experiment: small molecules binding DKK1 protein – biochemical, small-molecule microarray, 635 nm fluorescence scan, primary screen (AID 1106); details: higher = more signal;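 also: score merges emission near 667 nm with signal to noise over three replicate slides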
# Dickkopf-related protein 1 (Homo sapiens), sequence (O94907 whole entry, looked up): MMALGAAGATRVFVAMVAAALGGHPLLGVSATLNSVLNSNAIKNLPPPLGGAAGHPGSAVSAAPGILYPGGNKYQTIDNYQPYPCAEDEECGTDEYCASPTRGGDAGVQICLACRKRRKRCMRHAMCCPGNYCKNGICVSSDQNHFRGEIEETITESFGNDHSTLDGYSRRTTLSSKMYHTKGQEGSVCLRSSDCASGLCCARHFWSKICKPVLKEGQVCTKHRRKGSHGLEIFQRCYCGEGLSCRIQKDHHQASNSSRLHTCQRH
# [10] = system: Inhibin beta A chain (activin A); experiment: small molecules binding activin A – biochemical, small-molecule microarray, 635 nm fluorescence scan, primary screen (AID 1107); details: INHBA, higher = more signal;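 also: mouse activin A protein probed at 4.33 µg/mL on printed slides; score merges bound-protein fluorescence near 667 nm with spot signal-to-noise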
SMILES,composite z-score [1],composite z-score [2],composite z-score [3],z-score [4],composite z-score [5],composite z-score [6],composite z-score [7],composite z-score [8],composite z-score [9],composite z-score [10]
[N-]=[N+]=Nc1ccccc1[C@@H]1OC(c2ccc(OCCCO)cc2)=N[C@]1(Cc1ccccc1)C(N)=O,0.807,0.818,0.578,0.336 (inactive),-0.121,-0.235,-0.236,-0.294,-0.205,0.982
COCCOC(=O)N1C(=O)[C@@]2(c3cc(C#CC4(O)CCCCCC4)ccc31)[C@H](c1ccccc1OCCO)N1[C@H](c3ccccc3)[C@H](c3ccccc3)OC(=O)[C@H]1[C@@H]2C(=O)N1CCCCCCC1,1.56,2.22,1.43,-0.901 (inactive),0.846,0.502,0.638,1.5,1.09,1.71
NCCCC[C@@H]1NC(=O)[C@H]2C[C@@H](C(=O)NCc3ccc(F)cc3)[C@@H](c3ccc(O)cc3)N2C1=O,1.6,0.831,1.07,0.374 (inactive),0.186,1.33,0.117,1,0.496,1.2
C#CCN([C@H](/C=C/C1CC1)[C@@H](O)Cc1ccccc1)[C@@H](Cc1ccccc1)C(=O)OC,-0.135,-0.281,0.0495,-0.606 (inactive),-0.351,-0.604,-0.215,0.232,-0.0707,0.858
C=CCC(OC(C)=O)[C@@H]1[C@@H](N(Cc2ccc(-c3cccc(C(F)(F)F)c3)o2)C(=O)c2cccc3ccccc23)c2cc(OCCCO)ccc2N1C(=O)c1ccc2ccccc2c1 (stereo not given in full),0.542,0.0086,0.256,-0.874 (inactive),0.119,-1.08,0.142,0.317,0.289,1.2
CCN(CC)c1ccc(N2CC=CC34O[C@@H]5C=CCOC(=O)[C@@H]5[C@H]3C(=O)N(CCCO)[C@@H]4C2=O)cc1 (stereo not given in full),0.481,-0.464,0.0573,-1.6 (inactive),-0.946,-1.11,-0.853,-0.69,-0.901,1.65
CN(C)CCCNC(=O)[C@@H]1c2ccccc2C(=O)N(C2Cc3ccccc3C2)[C@H]1c1ccc(CO)cc1,1.78,0.227,0.559,-0.196 (inactive),-0.514,1.27,-0.741,-0.12,-0.273,0.923
O=C1OCCC/C=C\[C@H]2OC34C=CCN(Cc5ccccc5)C(=O)[C@H]3N(CCCCCO)C(=O)[C@@H]4C12 (stereo not given in full),1.21,-0.312,0.312,-0.0325 (inactive),-0.744,-0.823,-1.1,-0.808,-0.663,0.933
N[C@@H](Cc1ccccc1)Cn1cc(C2(O)CCCCC2)nn1,-0.431,-0.149,0.174,0.242 (inactive),-0.493,-0.507,0.0669,-0.133,-0.0564,-0.239
CN(C)C(=O)[C@]1(Cc2ccccc2CN=[N+]=[N-])N=C(c2ccc(OCCCO)cc2)O[C@@H]1c1ccccc1N=[N+]=[N-],1.18,0.805,0.884,-1.27 (inactive),0.939,0.631,-0.205,0.264,-0.0994,0.814
O=C1C2C=CC(C(O)c3cccs3)N(Nc3ccccc3)C2C(=O)N1c1ccccc1 (stereo not given),0.695,0.742,0.467,-0.145 (inactive),0.0597,-0.828,0.0148,-0.03,0.034,1.42
CCCCC(O)C1C=CC2C(=O)N(C)C(=O)C2N1Nc1ccccc1 (stereo not given),0.236,0.304,0.411,0.94 (inactive),0.191,-0.0703,-0.319,0.0934,-0.8,1.24
COc1cc2c(cc1O)C(C1CC1)N(Cc1ccc([N+](=O)[O-])o1)CC2 (stereo not given),1.53,0.158,0.391,-0.28 (inactive),0.839,0.812,0.117,0.228,-0.327,0.822
CCCCCCCCCCC(O)C1C=CC2C(=O)N(C)C(=O)C2N1N1CCCCC1 (stereo not given),0.331,-0.267,0.598,1.53 (inactive),-1.9,-1.41,-2.01,-1.63,-1.29,1.35
CCC(CC)C(O)C1C=CC2C(=O)N(C)C(=O)C2N1N1CCCCC1 (stereo not given),0.669,1.72,0.906,1.58 (inactive),0.91,0.93,0.411,1.43,0.233,0.539
COC(=O)[C@@]1(Cc2ccc(F)cc2)[C@H]2c3cc(C(=O)N(C)C)n(CCO)c3C[C@H]2CN1C(=O)c1ccccc1,1.56,0.453,0.361,-0.773 (inactive),0.721,-0.532,-0.537,-0.918,-0.764,0.495
